# Measurements from PubChem BioAssay.
# Inconclusive results are not listed. Calls of active or inactive are those of the source.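 How the source made its calls, unless noted: active means GFP signal, as percent of the solvent control, above the screen mean plus 3 SD, about 149; inconclusive means no reading because the compound's own fluorescence upset strain identification; inactive means the rest.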
# Columns and labels:
# [1] = rapamycin-like changes in RPL19A-GFP expression – cell-based, S. cerevisiae, multiplex flow cytometry, primary screen (AID 1862; in the data active means percent of DMSO control GFP below about 86%;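 further: lower values mimic rapamycin by blocking the RPL19A rise seen in DMSO cells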); settings: S. cerevisiae RPL19A-GFP strain, flow cytometry fluorescence, 3 h; at 10 µM; stronger effect = lower value
# [2] = TOR pathway GLN3 branch reporter MEP2-GFP changes – S. cerevisiae, multiplex flow cytometry, primary screen (AID 1867;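 active means GFP response, as percent of the DMSO control, above the screen-wide mean plus 3 SD, about 139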;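 further: median GFP channel fluorescence of barcode-gated MEP2-GFP cells measured by flow cytometry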); settings: S. cerevisiae MEP2-GFP strain, 3 h, at 10 µM, stronger effect = higher value, 100% means same as DMSO wells
# [3] = TOR pathway RTG branch CIT2 reporter changes – S. cerevisiae, GFP fusion, multiplex flow cytometry, primary screen (AID 1870;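 active means percent response above a set limit, the screen-wide mean plus 3 SD, cut at about 130% in these data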;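 further: barcoded CIT2-GFP strain pooled with four other GFP strains with rapamycin as positive control; median GFP fluorescence per well over plate mean of DMSO wells so 100% = DMSO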); settings: S. cerevisiae CIT2-GFP expression, 3 h, at 10 µM, stronger effect = higher value
# [4] = TOR pathway LAP4-GFP level changes – S. cerevisiae, multiplex flow cytometry, primary screen (AID 1873); settings: S. cerevisiae LAP4-GFP expression, 3 h, at 10 µM, stronger effect = higher value
# [5] = yeast AGP1-GFP level changes, GLN3 branch – cell-based, multiplex flow cytometry, S. cerevisiae, primary screen (AID 1887;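 active means GFP signal above the screen-wide mean plus 3 SD, that is over about 124.5% of the solvent control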;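 further: AGP1-GFP fusion strain of S. cerevisiae within a five-strain barcoded multiplex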); settings: 3 h, at 10 µM, stronger effect = higher value
# [6] = reduced mouse 2C T cell binding to pMHC/ICAM-1 vesicles – MLPCN validation set, flow cytometry, LFA-1/ICAM-1 modulator project, pilot screen (AID 2523;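 active means response below a set limit, under 55% cells CD8-positive and vesicle-bound, and CD8 cells' 90th-percentile brightness under 279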;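 on vesicle binding response: mean PE anti-B7-1 fluorescence of CD8+ cells relative to row control; 100% = QL9-loaded vesicles with DMSO vehicle in the same plate row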); settings: 2C mouse CD8+ T cells, at 7 µM, stronger effect = lower value; double positive events: measured here: CD8+/vesicle+ event percentage
# [7] = biological target: Integrin beta-1 (Homo sapiens) + Integrin alpha-4 (Homo sapiens) (UniProt P13612+P05556); assay: alpha4beta1 integrin LIBS antibody binding reduction – U937 cells, HUTS-21 mAb, flow cytometry, validation set, VLA-4 allosteric modulator project, pilot screen (AID 2674;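 active means inhibition above 50%, about 3 SD of the validation set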;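 further: antibody binding induced by the VLA-4 ligand LDV present at three times its Kd; 0% = LDV ligand with antibody and no compound and 100% = antibody without LDV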); settings: HUTS-21 LIBS mAb binding, at 6.7 µM, stronger effect = higher value, binding induced by LDV ligand
# Chain of Integrin beta-1 (Homo sapiens) + Integrin alpha-4 (Homo sapiens) (P05556 whole entry, looked up): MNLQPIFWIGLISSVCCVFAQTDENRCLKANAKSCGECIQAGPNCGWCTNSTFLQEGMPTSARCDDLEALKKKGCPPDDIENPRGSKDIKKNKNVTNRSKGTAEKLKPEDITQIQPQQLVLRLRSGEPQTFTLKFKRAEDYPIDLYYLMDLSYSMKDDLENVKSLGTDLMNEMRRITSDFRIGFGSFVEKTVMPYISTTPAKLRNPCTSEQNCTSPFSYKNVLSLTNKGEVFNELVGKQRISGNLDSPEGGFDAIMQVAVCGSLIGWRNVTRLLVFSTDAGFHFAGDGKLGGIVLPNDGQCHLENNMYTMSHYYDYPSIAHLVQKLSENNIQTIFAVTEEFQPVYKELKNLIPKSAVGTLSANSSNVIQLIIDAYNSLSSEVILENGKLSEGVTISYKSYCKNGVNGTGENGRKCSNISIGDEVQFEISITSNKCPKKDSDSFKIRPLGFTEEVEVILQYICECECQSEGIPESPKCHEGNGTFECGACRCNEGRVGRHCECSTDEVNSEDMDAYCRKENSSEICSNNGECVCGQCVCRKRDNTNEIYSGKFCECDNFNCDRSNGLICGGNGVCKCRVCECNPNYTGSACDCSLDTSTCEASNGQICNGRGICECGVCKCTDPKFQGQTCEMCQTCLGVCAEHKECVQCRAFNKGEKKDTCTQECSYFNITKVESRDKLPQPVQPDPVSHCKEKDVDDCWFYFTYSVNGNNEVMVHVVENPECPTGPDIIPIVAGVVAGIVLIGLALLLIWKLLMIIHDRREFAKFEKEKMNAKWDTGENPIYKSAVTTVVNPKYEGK
# Chain of Integrin beta-1 (Homo sapiens) + Integrin alpha-4 (Homo sapiens) (P13612 whole entry, looked up): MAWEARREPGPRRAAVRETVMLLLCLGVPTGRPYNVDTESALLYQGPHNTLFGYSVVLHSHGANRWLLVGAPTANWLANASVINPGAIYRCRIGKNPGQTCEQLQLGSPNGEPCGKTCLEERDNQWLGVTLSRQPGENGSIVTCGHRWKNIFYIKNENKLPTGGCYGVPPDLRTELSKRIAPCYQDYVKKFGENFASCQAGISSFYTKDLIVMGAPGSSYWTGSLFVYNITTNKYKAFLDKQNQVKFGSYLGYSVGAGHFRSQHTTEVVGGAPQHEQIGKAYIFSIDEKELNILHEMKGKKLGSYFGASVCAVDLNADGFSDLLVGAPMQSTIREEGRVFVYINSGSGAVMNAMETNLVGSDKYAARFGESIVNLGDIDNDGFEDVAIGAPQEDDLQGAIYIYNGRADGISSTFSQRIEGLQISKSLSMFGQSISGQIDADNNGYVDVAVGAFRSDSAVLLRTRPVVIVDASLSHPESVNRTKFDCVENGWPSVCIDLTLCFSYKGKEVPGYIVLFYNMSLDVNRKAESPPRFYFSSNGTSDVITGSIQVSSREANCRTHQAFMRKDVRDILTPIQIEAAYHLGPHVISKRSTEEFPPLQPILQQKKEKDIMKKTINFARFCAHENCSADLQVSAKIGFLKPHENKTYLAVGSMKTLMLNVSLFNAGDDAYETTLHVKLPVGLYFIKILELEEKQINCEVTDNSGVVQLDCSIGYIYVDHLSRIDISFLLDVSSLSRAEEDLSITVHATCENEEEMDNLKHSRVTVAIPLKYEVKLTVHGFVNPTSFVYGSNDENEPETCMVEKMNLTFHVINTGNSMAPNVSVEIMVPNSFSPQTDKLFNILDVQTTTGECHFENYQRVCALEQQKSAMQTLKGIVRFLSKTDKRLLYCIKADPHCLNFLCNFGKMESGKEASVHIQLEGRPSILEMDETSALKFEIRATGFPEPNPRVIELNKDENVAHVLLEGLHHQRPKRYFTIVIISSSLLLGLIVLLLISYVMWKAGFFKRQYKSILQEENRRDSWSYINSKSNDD
# [8] = calorie-restriction mimetic ROS inhibitors, yeast – validation compound set, pilot screen (AID 2706;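 active means superoxide response below 65% of plate, a cut near 3 SD across the whole screen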;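 further: yeast exposed to compound for one week at 30 degrees C before staining; 100% = mean of all compound wells on the same plate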); settings: S. cerevisiae aging, superoxide DHE fluorescence; at 10 µM; stronger effect = lower value
# [9] = biological target: Beta-adrenergic receptor kinase 1 (Homo sapiens) (UniProt P25098); assay: GRK2 binders displacing RNA aptamer, biochemical, validation, human GRK2, bead flow cytometry (AID 488806;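 active means aptamer binding inhibition above 30%, about 3 SD of noise from non-fluorescent compounds; inactive means inhibition at or below 30%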); settings: bead-bound GRK2, FAM-aptamer displacement, at 10 µM, stronger effect = higher value
# Chain of Beta-adrenergic receptor kinase 1 (Homo sapiens) (P25098 whole entry, looked up): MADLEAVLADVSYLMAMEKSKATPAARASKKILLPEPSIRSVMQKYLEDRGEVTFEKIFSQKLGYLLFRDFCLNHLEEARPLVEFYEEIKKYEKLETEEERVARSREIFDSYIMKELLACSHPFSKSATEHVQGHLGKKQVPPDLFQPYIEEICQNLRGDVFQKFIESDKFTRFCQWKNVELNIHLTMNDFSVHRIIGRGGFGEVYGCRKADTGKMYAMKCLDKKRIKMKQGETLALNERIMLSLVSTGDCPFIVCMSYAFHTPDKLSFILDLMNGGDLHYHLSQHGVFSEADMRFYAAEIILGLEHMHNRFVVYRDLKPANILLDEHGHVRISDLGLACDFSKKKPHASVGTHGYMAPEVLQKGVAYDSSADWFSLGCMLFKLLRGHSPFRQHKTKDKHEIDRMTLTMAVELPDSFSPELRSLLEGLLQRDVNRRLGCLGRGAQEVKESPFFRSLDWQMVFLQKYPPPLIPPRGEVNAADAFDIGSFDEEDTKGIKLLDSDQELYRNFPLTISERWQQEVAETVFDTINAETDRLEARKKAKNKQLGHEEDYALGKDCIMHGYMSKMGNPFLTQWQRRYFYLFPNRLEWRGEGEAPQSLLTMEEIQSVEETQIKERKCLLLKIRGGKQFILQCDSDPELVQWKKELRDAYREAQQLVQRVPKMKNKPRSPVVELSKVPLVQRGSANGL
# [10] = biological target: Beta-2 adrenergic receptor (Homo sapiens) (UniProt P07550); assay: agonist-induced loss of surface beta2AR – cell-based, FAP fluorogen, flow cytometry, validation set, pilot screen (AID 504459;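 active means percent response above 42, roughly 3 SD of non-fluorescent test compounds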;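 further: agonist-driven loss of surface beta2AR via internalization measured by FAP dye flow cytometry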); settings: Am2.2-beta2AR cells, at 10 µM, stronger effect = higher value
# Chain of Beta-2 adrenergic receptor (Homo sapiens) (P07550 whole entry, looked up): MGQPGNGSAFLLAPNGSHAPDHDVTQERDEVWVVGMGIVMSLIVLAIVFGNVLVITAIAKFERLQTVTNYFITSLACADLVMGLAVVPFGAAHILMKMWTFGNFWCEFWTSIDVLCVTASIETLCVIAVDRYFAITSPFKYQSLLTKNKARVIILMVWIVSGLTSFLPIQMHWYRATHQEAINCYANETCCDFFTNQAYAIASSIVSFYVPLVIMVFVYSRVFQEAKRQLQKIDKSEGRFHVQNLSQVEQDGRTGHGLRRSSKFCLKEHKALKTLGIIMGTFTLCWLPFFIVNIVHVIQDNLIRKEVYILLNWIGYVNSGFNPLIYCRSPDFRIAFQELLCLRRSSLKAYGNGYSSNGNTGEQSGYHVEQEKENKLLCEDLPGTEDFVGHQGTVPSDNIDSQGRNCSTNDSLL
# [11] = biological target: AP-2 complex subunit beta (Homo sapiens) (UniProt P63010); assay: beta-arrestin/AP2 interaction blockers – biochemical, validation set, GST-AP2 beads, flow cytometry, pilot screen (AID 504541;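 active means inhibition above 54%, about 3 SD of non-fluorescent compounds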;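 further: AP2 carries R879A mutation and is captured from E. coli lysate; bead-bound FITC arrestin peptide fluorescence measuring arrestin peptide binding to AP2; 0% = DMSO wells and 100% = excess unlabeled arrestin peptide control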); settings: FITC arrestin peptide, at 10 µM, stronger effect = higher value, AP2 beta2 appendage fragment, R879A mutant
# Chain of AP-2 complex subunit beta (Homo sapiens) (P63010 whole entry, looked up, the tested form may be a part, one chain of several): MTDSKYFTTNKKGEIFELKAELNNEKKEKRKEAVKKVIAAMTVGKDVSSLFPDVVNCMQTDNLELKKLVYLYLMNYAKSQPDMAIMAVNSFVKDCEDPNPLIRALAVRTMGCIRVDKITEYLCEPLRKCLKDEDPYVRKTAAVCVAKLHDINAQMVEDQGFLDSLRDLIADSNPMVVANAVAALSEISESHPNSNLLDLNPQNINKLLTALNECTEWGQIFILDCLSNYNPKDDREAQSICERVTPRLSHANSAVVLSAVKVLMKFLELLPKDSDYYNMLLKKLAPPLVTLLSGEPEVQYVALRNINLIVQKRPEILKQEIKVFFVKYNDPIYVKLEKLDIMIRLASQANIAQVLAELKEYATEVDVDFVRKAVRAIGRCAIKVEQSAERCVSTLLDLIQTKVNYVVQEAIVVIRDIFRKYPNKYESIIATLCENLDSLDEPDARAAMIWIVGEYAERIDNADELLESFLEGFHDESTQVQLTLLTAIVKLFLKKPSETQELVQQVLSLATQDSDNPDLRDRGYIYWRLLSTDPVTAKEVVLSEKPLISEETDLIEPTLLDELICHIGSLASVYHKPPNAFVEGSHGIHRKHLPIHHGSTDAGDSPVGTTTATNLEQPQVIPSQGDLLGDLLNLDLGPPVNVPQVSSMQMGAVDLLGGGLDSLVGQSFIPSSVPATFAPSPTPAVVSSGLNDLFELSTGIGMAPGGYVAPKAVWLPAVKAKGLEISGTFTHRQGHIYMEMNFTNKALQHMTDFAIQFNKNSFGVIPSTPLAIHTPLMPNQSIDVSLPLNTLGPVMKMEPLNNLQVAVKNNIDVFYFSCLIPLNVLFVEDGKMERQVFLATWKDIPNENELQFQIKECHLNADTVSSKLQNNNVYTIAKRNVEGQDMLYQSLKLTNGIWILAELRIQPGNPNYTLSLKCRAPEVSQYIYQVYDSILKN
# [12] = cytosolic pH regulators acting via V-ATPase – S. cerevisiae, pHLuorin, HTS validation (AID 504600; in the data active means response above about 15%;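 further: plate controls were DMSO for no effect and reference compound for full effect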); settings: V-ATPase proton transport, at 10 µM, stronger effect = higher value
# [13] = test system: anti-desmoglein-3 scFv antibody binding to human DSG3; assay: blockers of pathogenic pemphigus antibody–desmoglein-3 binding – biochemical, validation compound set, bead-based, flow cytometry, pilot screen (AID 588368;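 active means binding below the plate cutoff, the plate median minus 3 SD, with a reading above zero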;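 further: signal is the median channel fluorescence of bead-bound GFP antibody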); settings: Protein G beads, DSG3-Fc, scFv-GFP binding, at 10 µM, stronger effect = lower value
# [14] = Nile Red efflux blockade in pump-expressing yeast – validation compound set, multiplex, phenotypic, pilot screen (AID 588506;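 active means efflux inhibition above 0.42, the validation set average plus 4 SD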;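 further: Nile Red retained in cells so higher fluorescence means more efflux inhibition; 0 = negative control wells and 1 = enniatin B 25 µM full block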); settings: S. cerevisiae pump-expressing triplex, Nile Red efflux flow cytometry; at 10 µM; stronger effect = higher value; the pumps come from Candida albicans
# [15] = biological target: ATP-binding cassette sub-family B member 6 (Homo sapiens) (UniProt Q9NP58); assay: blockers of ABCB6-driven porphyrin uptake – K562-ABCB6 cells, flow cytometry, validation set, pilot screen (AID 588550;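 active means inhibition above the screen-wide mean plus 3 SD, about 51%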;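 further: 0% = DMSO wells and 100% = benzethonium chloride 70 µM positive control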); settings: K562-ABCB6 porphyrin accumulation, 1 h, at 10 µM, stronger effect = higher value
# Chain of ATP-binding cassette sub-family B member 6 (Homo sapiens) (Q9NP58 whole entry, looked up): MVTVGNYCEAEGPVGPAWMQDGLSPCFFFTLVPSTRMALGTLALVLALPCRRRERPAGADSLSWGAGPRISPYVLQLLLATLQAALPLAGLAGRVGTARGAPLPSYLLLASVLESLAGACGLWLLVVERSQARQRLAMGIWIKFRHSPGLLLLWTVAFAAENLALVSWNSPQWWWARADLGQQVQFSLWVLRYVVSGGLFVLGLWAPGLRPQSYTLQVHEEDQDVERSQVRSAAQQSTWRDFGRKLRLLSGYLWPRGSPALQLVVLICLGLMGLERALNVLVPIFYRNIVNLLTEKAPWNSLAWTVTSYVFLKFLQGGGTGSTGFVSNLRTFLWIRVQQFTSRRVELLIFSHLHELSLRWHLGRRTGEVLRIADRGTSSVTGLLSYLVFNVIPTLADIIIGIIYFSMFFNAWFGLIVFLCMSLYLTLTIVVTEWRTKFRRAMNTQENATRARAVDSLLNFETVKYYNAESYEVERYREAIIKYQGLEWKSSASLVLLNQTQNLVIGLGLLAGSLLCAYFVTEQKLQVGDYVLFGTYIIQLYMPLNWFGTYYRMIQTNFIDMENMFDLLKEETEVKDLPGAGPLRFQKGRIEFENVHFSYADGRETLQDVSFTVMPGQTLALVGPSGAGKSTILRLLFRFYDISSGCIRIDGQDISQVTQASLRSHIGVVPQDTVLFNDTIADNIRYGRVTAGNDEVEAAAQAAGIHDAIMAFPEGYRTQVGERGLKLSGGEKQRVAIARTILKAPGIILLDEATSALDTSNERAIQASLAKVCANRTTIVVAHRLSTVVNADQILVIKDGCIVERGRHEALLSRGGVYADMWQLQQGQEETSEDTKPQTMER
# [16] = AML differentiation inducers, ER-HoxA9 marrow cells – cell-based, GFP/MAC1 double positive, flow cytometry, validation set, primary screen (AID 588685;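 active means differentiation response of at least 50%, scaled between solvent and reference control, from cells with both markers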;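 further: compound exposure lasts four days before antibody staining and flow analysis; 0% = DMSO wells and 100% = 5 µM fulvestrant positive control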); settings: stronger effect = higher value, normalized: vehicle 0, fulvestrant 100
SMILES,percent of DMSO control GFP [1],GFP response vs DMSO [2],percent response of DMSO control [3],GFP response vs DMSO [4],"GFP response, % of DMSO [5]",double positive events [6] [%],vesicle binding response [6],inhibition [7],superoxide response (% of plate) [8],aptamer binding inhibition [9],response [10],inhibition [11],response [12],binding (% of control) [13],efflux inhibition (fraction of control) [14],inhibition [15],differentiation response [16]
Cc1ccc(Nc2ncccc2C(=O)O)cc1C,90.6% (inactive),123% (inactive),103% (inactive),80.3% (inactive),94.7% (inactive),64.4,264% (inactive),8.4% (inactive),114% (inactive),2% (inactive),0.08% (inactive),-7.34% (inactive),-0.86% (inactive),105% (inactive),-0.31 (inactive),15% (inactive),6.55% (inactive)
O=C(O)c1cccnc1Nc1cccc(C(F)(F)F)c1,95.9% (inactive),130% (inactive),110% (inactive),83.6% (inactive),93.3% (inactive),63.3,214% (inactive),7.43% (inactive),98.6% (inactive),6% (inactive),6.98% (inactive),47.1% (inactive),-7.29% (inactive),102% (inactive),0.48 (active),15% (inactive),7.37% (inactive)
S=C(c1ccc2c(c1)OCO2)N1CCCCC1,101% (inactive),104% (inactive),104% (inactive),105% (inactive),106% (inactive),62.6,176% (inactive),-9.13% (inactive),91% (inactive),-2% (inactive),-5.76% (inactive),34.2% (inactive),-2.91% (inactive),99.8% (inactive),0.19 (inactive),12% (inactive),-10.4% (inactive)
CCO/C([O-])=N/c1c[n+](N2CCOCC2)no1,99.8% (inactive),97.7% (inactive),103% (inactive),110% (inactive),106% (inactive),64.1,237% (inactive),-18.5% (inactive),115% (inactive),-1% (inactive),9.37% (inactive),-14.8% (inactive),0.46% (inactive),100% (inactive),0 (inactive),-4% (inactive),-0.18% (inactive)
OCCOCCN1CCN(C(c2ccccc2)c2ccc(Cl)cc2)CC1 (configuration not stated),90.4% (inactive),114% (inactive),95.2% (inactive),77% (inactive),93.8% (inactive),66.8,218% (inactive),-0.33% (inactive),95% (inactive),1% (inactive),3.36% (inactive),0.96% (inactive),1.14% (inactive),110% (inactive),-0.38 (inactive),12% (inactive),-1.64% (inactive)
CC(C)c1ccc(/C=C/C(=O)O)cc1,96.3% (inactive),105% (inactive),81.5% (inactive),161% (active),83.4% (inactive),56.5,218% (inactive),7.76% (inactive),99.5% (inactive),3% (inactive),3.14% (inactive),3.59% (inactive),1.59% (inactive),94.5% (inactive),-0.35 (inactive),4% (inactive),-2.4% (inactive)
O=C(/C=C/c1ccc2c(c1)OCCCO2)c1ccc2ccccc2c1O,97.3% (inactive),102% (inactive),99.6% (inactive),112% (inactive),109% (inactive),59.6,215% (inactive),-76.9% (inactive),102% (inactive),8% (inactive),-12.2% (inactive),-2.45% (inactive),2.01% (inactive),98.5% (inactive),0.04 (inactive),6% (inactive),-7.94% (inactive)
COc1ccc2oc(=O)c(C(=O)Nc3ccccc3-c3ccccc3)cc2c1,101% (inactive),104% (inactive),99% (inactive),97.1% (inactive),113% (inactive),64.5,167% (inactive),2.29% (inactive),94.6% (inactive),4% (inactive),13.6% (inactive),85% (active),-7.05% (inactive),97.4% (inactive),0 (inactive),6% (inactive),-8.93% (inactive)
CC(C)c1cc(=O)oc2c3c4c(cc12)CCCN4CCC3,104% (inactive),99.6% (inactive),99.6% (inactive),78.6% (inactive),90.6% (inactive),59.3,145% (inactive),,97.7% (inactive),9% (inactive),46% (active),-43.1% (inactive),21.6% (active),98.7% (inactive),0.3 (inactive),2% (inactive),-21.6% (inactive)
